According to the supplement of paper PMC10849652:
Of roughly 8,800 targets only a part is listed; those with a hit were picked by preference. About 0.5% of all pairs of compound and target were hits.

Compound: NC(=O)c1cnc(N[C@@H]2CCCC[C@@H]2N)nc1Nc1cccc(-n2nccn2)c1
Test: log2 fold change, soluble protein after heating vs DMSO (PISA); higher = thermal stabilisation; K562 lysate, 10 uM; active = over 0.2 and 3.5 SD of the protein, either way, in both replicates (recomputed)
Outline: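 Thermal stability, expressed as log-two fold change relative to solvent controls, is given from duplicates. Crude K562 extract in PBS pH 7.4 with 1 mM MgCl2, at 1 mg/mL protein, was treated with 10 μM compound for 30 min and heated in aliquots for 3 min across 48°C-58°C. After pooling, adjustment to 0.5% NP-40 at 4°C and centrifugation at 21,000xg for 90 min, supernatant protein was measured by TMTpro 16plex LC-MS/MS with channel sums equalised.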

UniProt Q8TDG4, sequence (Q8TDG4 whole entry, looked up): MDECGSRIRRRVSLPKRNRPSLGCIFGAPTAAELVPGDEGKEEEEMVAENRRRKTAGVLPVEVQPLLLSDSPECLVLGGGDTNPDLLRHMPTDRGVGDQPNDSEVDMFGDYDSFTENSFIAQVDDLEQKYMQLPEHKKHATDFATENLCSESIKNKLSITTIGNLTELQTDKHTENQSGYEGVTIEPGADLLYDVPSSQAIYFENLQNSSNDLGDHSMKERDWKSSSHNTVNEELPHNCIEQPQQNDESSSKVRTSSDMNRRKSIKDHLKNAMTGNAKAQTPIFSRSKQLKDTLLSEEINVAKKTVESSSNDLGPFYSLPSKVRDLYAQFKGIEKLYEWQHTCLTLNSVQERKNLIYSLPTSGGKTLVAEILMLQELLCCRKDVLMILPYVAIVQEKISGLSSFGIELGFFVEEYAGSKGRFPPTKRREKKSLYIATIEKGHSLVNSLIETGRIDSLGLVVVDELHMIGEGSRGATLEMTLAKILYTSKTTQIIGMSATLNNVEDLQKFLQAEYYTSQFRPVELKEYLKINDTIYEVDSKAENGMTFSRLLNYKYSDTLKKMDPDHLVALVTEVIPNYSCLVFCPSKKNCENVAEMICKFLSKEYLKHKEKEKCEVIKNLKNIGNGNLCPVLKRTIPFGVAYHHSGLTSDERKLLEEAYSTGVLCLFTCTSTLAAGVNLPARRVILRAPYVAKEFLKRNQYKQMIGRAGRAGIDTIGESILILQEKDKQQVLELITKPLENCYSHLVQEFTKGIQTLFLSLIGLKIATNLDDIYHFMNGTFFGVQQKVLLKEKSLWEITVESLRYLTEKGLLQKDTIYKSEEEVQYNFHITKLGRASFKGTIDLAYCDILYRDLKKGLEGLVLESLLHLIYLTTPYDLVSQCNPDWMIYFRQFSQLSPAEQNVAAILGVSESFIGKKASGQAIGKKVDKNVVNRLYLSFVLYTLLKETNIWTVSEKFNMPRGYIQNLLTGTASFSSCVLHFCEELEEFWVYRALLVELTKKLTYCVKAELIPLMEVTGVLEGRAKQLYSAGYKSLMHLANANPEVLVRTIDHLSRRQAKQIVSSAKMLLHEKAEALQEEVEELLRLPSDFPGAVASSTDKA
UniProt Q14103, sequence (Q14103 whole entry, looked up): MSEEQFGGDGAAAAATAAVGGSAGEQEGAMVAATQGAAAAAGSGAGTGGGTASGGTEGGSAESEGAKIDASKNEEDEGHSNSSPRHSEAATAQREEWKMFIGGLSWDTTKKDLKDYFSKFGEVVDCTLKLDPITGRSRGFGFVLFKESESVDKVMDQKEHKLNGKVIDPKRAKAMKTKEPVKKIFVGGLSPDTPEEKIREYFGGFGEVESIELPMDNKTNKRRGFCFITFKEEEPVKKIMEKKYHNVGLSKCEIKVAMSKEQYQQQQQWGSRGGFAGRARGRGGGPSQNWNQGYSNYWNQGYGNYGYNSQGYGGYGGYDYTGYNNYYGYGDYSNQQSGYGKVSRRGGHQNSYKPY
UniProt Q9NWZ3, sequence (Q9NWZ3 whole entry, looked up): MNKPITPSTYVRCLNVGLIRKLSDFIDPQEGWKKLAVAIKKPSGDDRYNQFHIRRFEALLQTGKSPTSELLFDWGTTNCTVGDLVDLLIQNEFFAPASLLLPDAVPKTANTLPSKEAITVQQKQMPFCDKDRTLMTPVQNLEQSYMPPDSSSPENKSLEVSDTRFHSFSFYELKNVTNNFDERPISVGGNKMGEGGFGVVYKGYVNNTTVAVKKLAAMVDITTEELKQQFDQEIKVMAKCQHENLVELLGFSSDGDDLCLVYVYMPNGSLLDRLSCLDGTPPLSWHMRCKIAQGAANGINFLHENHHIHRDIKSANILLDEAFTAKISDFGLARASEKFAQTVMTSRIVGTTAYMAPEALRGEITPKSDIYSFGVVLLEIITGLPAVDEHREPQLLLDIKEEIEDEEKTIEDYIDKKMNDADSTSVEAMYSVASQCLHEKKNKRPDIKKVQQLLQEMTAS
UniProt O15379, sequence (O15379 whole entry, looked up): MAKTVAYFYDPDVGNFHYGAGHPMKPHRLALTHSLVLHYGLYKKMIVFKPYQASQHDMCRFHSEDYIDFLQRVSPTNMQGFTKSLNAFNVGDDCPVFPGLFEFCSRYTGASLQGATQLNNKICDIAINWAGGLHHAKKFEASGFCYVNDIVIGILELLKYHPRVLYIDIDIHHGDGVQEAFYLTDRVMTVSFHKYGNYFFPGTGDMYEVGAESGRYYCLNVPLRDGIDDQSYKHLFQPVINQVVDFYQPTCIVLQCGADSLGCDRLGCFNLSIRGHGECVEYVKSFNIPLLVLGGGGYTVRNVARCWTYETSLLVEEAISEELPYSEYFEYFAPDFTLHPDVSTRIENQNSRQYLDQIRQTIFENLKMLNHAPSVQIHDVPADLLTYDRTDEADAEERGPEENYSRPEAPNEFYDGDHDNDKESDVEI
UniProt Q13418, sequence (Q13418 whole entry, looked up): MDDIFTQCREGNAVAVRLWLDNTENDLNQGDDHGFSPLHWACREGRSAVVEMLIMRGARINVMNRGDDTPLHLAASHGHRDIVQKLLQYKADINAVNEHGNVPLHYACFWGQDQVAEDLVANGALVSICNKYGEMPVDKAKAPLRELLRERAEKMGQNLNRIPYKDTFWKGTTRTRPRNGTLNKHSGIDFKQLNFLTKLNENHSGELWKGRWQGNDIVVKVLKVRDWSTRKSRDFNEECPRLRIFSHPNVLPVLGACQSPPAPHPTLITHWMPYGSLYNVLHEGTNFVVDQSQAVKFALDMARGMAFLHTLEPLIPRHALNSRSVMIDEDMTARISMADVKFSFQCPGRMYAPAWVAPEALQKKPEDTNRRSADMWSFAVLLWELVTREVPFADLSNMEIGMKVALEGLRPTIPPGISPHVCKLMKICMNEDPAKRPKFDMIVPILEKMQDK
UniProt P19367, sequence (P19367 whole entry, looked up): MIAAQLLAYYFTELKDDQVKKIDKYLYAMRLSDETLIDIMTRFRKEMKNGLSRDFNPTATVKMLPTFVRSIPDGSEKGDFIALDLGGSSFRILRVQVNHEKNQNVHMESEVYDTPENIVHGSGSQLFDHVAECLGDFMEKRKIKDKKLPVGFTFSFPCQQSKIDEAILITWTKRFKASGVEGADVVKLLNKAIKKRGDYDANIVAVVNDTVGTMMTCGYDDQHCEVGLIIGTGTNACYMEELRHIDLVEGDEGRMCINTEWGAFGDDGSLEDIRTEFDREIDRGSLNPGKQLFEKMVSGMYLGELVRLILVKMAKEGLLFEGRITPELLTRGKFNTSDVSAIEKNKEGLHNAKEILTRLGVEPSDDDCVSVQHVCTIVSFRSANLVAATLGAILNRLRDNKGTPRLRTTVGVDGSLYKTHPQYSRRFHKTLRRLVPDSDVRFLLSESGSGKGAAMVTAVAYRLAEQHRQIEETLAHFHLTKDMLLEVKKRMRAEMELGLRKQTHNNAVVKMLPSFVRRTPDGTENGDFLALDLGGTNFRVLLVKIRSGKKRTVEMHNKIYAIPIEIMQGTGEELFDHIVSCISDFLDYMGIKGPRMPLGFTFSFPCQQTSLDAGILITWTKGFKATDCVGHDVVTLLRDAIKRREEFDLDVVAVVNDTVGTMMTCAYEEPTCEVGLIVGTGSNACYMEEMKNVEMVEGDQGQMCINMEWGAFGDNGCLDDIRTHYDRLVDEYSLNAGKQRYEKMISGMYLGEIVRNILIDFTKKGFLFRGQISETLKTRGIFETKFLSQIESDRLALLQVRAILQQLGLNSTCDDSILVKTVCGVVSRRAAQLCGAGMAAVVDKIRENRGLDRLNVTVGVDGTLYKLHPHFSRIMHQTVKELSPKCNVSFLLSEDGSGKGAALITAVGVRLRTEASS
UniProt P52789, sequence (P52789 whole entry, looked up): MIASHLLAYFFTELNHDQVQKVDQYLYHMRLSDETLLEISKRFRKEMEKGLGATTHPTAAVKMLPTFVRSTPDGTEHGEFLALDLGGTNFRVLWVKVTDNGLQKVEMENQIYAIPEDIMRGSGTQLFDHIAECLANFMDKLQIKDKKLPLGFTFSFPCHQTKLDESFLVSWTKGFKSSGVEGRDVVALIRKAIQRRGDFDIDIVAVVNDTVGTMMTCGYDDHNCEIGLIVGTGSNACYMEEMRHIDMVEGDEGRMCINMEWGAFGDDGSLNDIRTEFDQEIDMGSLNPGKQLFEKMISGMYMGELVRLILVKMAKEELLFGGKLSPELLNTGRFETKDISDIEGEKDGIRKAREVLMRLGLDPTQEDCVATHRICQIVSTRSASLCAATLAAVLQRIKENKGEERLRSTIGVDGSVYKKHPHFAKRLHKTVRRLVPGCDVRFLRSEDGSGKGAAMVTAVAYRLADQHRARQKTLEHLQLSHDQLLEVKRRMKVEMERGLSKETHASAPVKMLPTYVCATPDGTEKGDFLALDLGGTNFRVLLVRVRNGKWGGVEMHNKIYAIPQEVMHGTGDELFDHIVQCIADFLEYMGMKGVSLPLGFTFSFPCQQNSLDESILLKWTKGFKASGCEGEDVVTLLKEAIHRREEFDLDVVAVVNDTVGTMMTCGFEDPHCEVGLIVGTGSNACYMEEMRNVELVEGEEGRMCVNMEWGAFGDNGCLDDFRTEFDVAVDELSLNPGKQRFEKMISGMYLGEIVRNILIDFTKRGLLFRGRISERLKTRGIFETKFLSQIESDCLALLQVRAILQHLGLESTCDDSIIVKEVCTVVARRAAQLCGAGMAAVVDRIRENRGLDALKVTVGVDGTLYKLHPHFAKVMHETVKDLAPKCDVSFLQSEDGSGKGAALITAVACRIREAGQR
UniProt Q03013, sequence (Q03013 whole entry, looked up): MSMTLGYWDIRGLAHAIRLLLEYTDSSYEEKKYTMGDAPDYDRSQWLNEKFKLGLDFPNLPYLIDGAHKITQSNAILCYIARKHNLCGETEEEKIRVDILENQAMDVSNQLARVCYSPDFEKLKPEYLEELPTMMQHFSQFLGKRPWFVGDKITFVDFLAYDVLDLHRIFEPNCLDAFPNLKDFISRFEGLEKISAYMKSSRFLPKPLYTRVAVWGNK
UniProt Q9BUE6, sequence (Q9BUE6 whole entry, looked up): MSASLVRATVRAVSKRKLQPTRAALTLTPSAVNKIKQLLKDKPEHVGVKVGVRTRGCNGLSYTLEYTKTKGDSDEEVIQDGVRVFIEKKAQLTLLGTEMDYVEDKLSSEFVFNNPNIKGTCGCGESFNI

log2 fold change, inactive:
IFNGR1 (UniProt P15260) 0.084
GSTCD (UniProt Q8NEC7) -0.014
GSTM4 (UniProt Q03013) 0.024
GNB1 (UniProt P62873) -0.027
HMGN4 (UniProt O00479) 0.012
KATNBL1 (UniProt Q9H079) 0.017
HNRNPAB isoform 3 (UniProt Q99729) -0.005
IRF2BPL (UniProt Q9H1B7) 0
HNRNPD isoform 3 (UniProt Q14103) 0.028
HDAC3 (UniProt O15379) -0.004
IGF2BP2 (UniProt Q9Y6M1) 0.016
IRAK4 (UniProt Q9NWZ3) 0.028
HSPB1 (UniProt P04792) 0
HK2 (UniProt P52789) 0.035
HAUS4 (UniProt Q9H6D7) 0.014
GNB4 (UniProt Q9HAV0) 0.028
GRK6 isoform 2 (UniProt P43250) 0.028
ILK (UniProt Q13418) -0.022
INPPL1 (UniProt O15357) 0.028
HNRNPLL (UniProt Q8WVV9) 0.015
GTF2I (UniProt P78347) 0
GPR108 (UniProt Q9NPR9) 0.046
GMPS (UniProt P49915) 0.001
HIST2H2BC (UniProt Q6DN03) -0.01
HARS (UniProt P12081) 0.005
HNRNPUL2 (UniProt Q1KMD3) 0.004
ISCA1 isoform 2 (UniProt Q9BUE6) -0.007
HSPA8 (UniProt E9PN89) 0.084
IMMT (UniProt Q16891) -0.017
HAUS5 (UniProt O94927) 0.004
IMPDH2 (UniProt P12268) -0.016
HSD17B10 (UniProt Q99714) -0.002
HK1 isoform 2 (UniProt P19367) -0.005
HIST2H2AA3 (UniProt Q6FI13) 0.01
HELQ (UniProt Q8TDG4) 0.122
ICAM2 (UniProt P13598) -0.004
